HIV Env fusion – inhibitors of HIV-1 Env-driven cell-cell fusion, primary screen, HeLa-JRFL effector, CEM21 target cells, luciferase; inhibition, % at 12.3 µM; 360,000 tested, 1.1% active;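 active = mean replicate inhibition score of at least 50 and every replicate individually at or above 50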;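 also: 0% = plate neutral controls and 100% = maraviroc near 300 nM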
CFTR F508del cor – F508del CFTR correction, initial screen, CFBE line, single point | 350,000 tested, 0.36% active | activity (quench increase), % at 7.58 µM | CFBE cells, YFP halide quenching; stimulated with forskolin plus potentiator P3; % fluorescence drop versus neutral controls;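 active = mean added fluorescence quench of at least 8% versus neutral control, with both replicates also reaching 8%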;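 also: cells transiently co-express mutant CFTR-F508del with the halide-sensitive YFP; corrector assay measuring rescue of mutant channel to the surface after 24 h compound exposure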
MITF TRPM1 HTS – activators of MITF-driven TRPM1 promoter reporter, primary screen, cell-based, SK-MEL-5, luciferase, single point. SK-MEL-5 TRPM1-promoter luciferase, 24 h; % of positive control, neutral wells = 0. AID 588334, 2011. 300,000 tested, 0.75% active. activation, % at 12.5 µM;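 active = mean activation of at least 80% with every replicate also reaching 80%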;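 also: 0% = neutral control wells and 100% = parthenolide positive control wells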
INS-1E GSIS act – GLuc luminescence reporter in INS-1E cells, primary screen for activators of glucose-dependent secretion of insulin; activation, % at 16.6 µM; 370,000 tested, 0.61% active; INS-1E GLuc reporter insulin secretion, 2-3 h;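 active = lowest replicate activation of at least 40%, so every replicate reaches that level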;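 also: 0% = median of neutral control wells and 100% = median of IBMX positive control wells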
Wnt act – Wnt/beta-catenin pathway activators, primary screen, cell-based, plate reader, single point | Wnt/beta-catenin reporter cell assay, activator | 300,000 tested, 1.2% active | AID 743398, 2014 | activation, % at 9.35 µM; in the data active = activation above about 30%, passing the limit was not always enough;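 also: 0% = neutral control wells and 100% = positive control wells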
* hit, by the source's call; . = no result given; [ ] = another dose, or the depositor's remark. This is a sample that favours compounds with a hit; in the whole collection about 2.7% have one here.

SMILES | HIV Env fusion | CFTR F508del cor | MITF TRPM1 HTS | INS-1E GSIS act | Wnt act
CN(C)c1nc2sc3c(c2c(=O)n1C)CC(C)(C)OC3 | . | . | 12 | 27 | .
COc1cccc(CN2[C@@H](CO)[C@@H](c3ccccc3)C23CN(Cc2ccccc2OC)C3)c1 | . | . | . | -1 | .
CC(C)NC(=O)N(C)C[C@H]1Oc2ccc(NS(C)(=O)=O)cc2CC(=O)N(C)C[C@@H]1C | . | . | . | 34 | .
COc1ccc(-c2csc(NC(=S)NC(=O)/C=C/c3ccco3)n2)cc1Br | -226 | 9.4* | . | . | -5
Cc1ccc(S(=O)(=O)N(C)C[C@H]2Oc3c(NC(=O)C4CCOCC4)cccc3C(=O)N([C@@H](C)CO)C[C@H]2C)cc1 | -34[16.7 µM] | 1 | . | 0 | .
C(#CC1CCCC1)c1ccc2c(c1)COc1c3ccccc3nn1-2 | -227 | -1 | 119* | -6 | 42*
C[C@H]1CN([C@@H](C)CO)C(=O)c2cc(-c3cccc(F)c3)cnc2O[C@H]1CN(C)C(=O)C1CCCCC1 | -4[16.7 µM] | -1 | . | -4 | .
CC(C)c1nc2oc3c(NCCO)ncnc3c2c2c1COC(C)(C)C2 | 6 | 13* | . | 17 | 2
COc1ccc(C(=O)NCCc2cc3ccc(C)c(C)c3[nH]c2=O)cc1OC | 4 | 1 | -4 | 2 | -2
CCCCn1nc(NC(=O)CC)c2cc3cc(OC)ccc3nc21 | -4 | 9.6* | 10 | 29 | 1
c1coc(CNc2nc3ccccc3s2)c1 | -48 | -6 | 29 | 14 | 36*
OCCNCc1ccc(OCc2ccc(Cl)cc2Cl)cc1 | -17 | 3 | 24 | 20 | 34*
O=C(C1CC1)N1CC(=O)N2[C@H](C1)[C@H](c1ccc(C#CCc3ccccc3)cc1)[C@@H]2CO | . | 6 | . | -16 | .
Cc1noc(C)c1S(=O)(=O)Nc1cccc2c1O[C@H](CN(C)S(=O)(=O)c1ccc(Cl)cc1)[C@H](C)CN([C@H](C)CO)C2=O | . | 0 | . | -18 | .
Cc1ccccc1NC(=O)CSc1nc(N)c(C#N)c(-c2cccs2)c1C#N | . | . | -8 | -34 | .
NC(=O)c1ccc(=O)n(Cc2ccc(Cl)cc2Cl)c1 | 6 | 2 | 3 | 13 | 0
N=c1oc2ccc(Cl)cc2cc1C(=O)Nc1ccc(F)cc1 | -21 | -3 | 36 | -23 | 36*
O=C(N/N=C/C(Cl)=C/c1ccccc1)c1ccco1 | -51 | 0 | 80 | -8 | 12
COc1cc(CNCc2ccncc2)cc(Br)c1OCc1ccccc1F | 67* | . | -21 | . | .
COc1ccc(C#Cc2ccc3c(c2)[C@@H]2[C@@H](CCN2C(=O)c2cccc(F)c2)[C@@H](CO)N3)cc1 | . | 8.7* | . | 14 | .
COc1cc2[nH]c(-c3ccc(C)cc3)cc(=O)c2cc1OC | -23 | -1 | 46 | 57* | 5
Cc1noc(C)c1NC(=O)Nc1ccc2c(c1)CC(=O)N([C@@H](C)CO)C[C@H](C)[C@@H](CN(C)Cc1ccc(Oc3ccccc3)cc1)O2 | -4[16.7 µM] | -4 | . | 4 | .
COc1ccc(-c2csc(Nc3ccc(Oc4ccccc4)cc3)n2)cc1 | 77* | -4 | . | 18 | -2
O=C(NC1CCCCC1)N1CC2(C1)[C@H](c1ccccc1)[C@H](CO)N2CC1CC1 | . | 0 | . | -8 | .
O=C(Cc1ccccn1)c1ccccc1 | -32 | -4 | 43 | . | 1
SMILES | HIV Env fusion | CFTR F508del cor | MITF TRPM1 HTS | INS-1E GSIS act | Wnt act
Cc1cc(C)n(C(N)=NC(=O)c2ccccc2)n1 | -2 | . | . | . | 43*
CN(C)CCNC(=O)c1cc2c(s1)-c1ccc(Cl)cc1SC2 | -14 | 3 | -99 | 228* | 7
C=CCN1C(=O)S/C(=C\c2ccc(N3CCOCC3)cc2C)C1=O | -91 | . | . | . | 39*
Cc1ccccc1-c1cnc2c(c1)C(=O)N([C@H](C)CO)C[C@H](C)[C@H](CN(C)C(=O)c1cccnc1)O2 | -3[16.7 µM] | 4 | . | 13 | .
CN(C(=O)c1cccc(NC(=O)Cc2ccc([N+](=O)[O-])cc2)c1)C1CCCCC1 | -13 | 0 | . | -31 | -2
O=C(c1ccco1)N1CCN(c2ccc(N3CCCCC3)nn2)CC1 | -52 | 1 | 99* | 7 | 31*
O=C(C[C@H]1CC[C@H]2[C@@H](COC[C@H](O)CN2C(=O)Nc2ccc(F)cc2)O1)NC1Cc2ccccc2C1 | . | 1 | . | -17 | .
COc1cc2nncc(SC)c2cc1OC | . | 1 | -4 | . | -2
CCc1ccc(N(C(=O)c2snc(C(N)=O)c2N)C(C(=O)NC2CCCC2)c2ccco2)cc1 (stereo unspecified) | 56* | 0 | -5 | 7 | -1
Cc1ccc(OCc2cc(C(=O)N(C)CC3CCOCC3)no2)cc1C | -88 | -2 | 96* | -3 | 17
COc1ccc(OCCCN2CCC(C(O)(c3ccccc3)c3ccccc3)CC2)cc1 | 7 | 0 | . | . | -10
Cn1c(-c2ccc(Cl)cc2)ccc(C#N)c1=O | 75* | . | . | . | .
C[C@@H]1CN([C@H](C)CO)C(=O)c2cc(-c3cccc(C(=O)N(C)C)c3)cnc2O[C@@H]1CN(C)S(=O)(=O)c1ccccc1 | -12[16.7 µM] | 1 | . | 3 | .
CCN(Cc1ccccc1)S(=O)(=O)c1ccccc1Br | 6 | -6 | 0 | 41* | -2
CCCCC(=O)Nc1ccc(Cl)cc1F | -5 | 0 | . | 6 | 6
Cc1cccc(-c2nc3cc([N+](=O)[O-])ccc3o2)c1 | -42 | -3 | 91* | 1 | 28
COc1ccc(NC(=O)CSc2nc(C)cc(C)n2)c([N+](=O)[O-])c1 | 1 | 1 | 13 | -2 | .
CSc1ccccc1OCc1cc(C(=O)N(C)Cc2ccncn2)no1 | -51 | -3 | 117* | . | 16
COC(=O)CCc1sc(Nc2ccccc2)nc1-c1ccc(OC)cc1 | -7 | . | 61 | -23 | 42*
C[n+]1c2n(c3ccccc31)N=C(c1ccc(Br)cc1)CS2 | 32 | . | . | . | .
Cc1cc(NN=Cc2ccccn2)nc2ccccc12 | -237 | 6 | . | 20 | 2
CCCCS/C(N)=N/N=C/c1ccccc1O | -88 | . | 69 | . | .
C#CCn1c(C)cc(C)c(S(=O)(=O)c2ccccc2)c1=O | -10 | 1 | 7 | 8 | 3
